Reference: PubChem BioAssay (NCI)
The panel holds about 79,000 compounds, 15% with a hit somewhere; the sample as a whole holds those more often. Cut-off read from the data, not from the text of the source: active = growth inhibition above about 70%; inactive = the rest.

Assays:
[1] = NCI Yeast Anticancer Drug Screen. Data for the rad50 strain (AID 155);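 note: 0% = growth of vehicle-only cultures of the same strain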; conditions: S. cerevisiae rad50 strain growth inhibition; at 50.0 µM; hits give high values
Procedure, shortened: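 Yeast carrying a defined DNA repair defect were exposed to test compounds, and growth was compared with vehicle-treated controls to give percent inhibition.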

[2] = NCI Yeast Anticancer Drug Screen. Data for the mec2-1 strain (AID 157); conditions: S. cerevisiae mec2-1 strain, at 50.0 µM, hits give high values
Procedure, shortened: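 Mutant yeast (mec2-1) grown with compound; growth inhibition relative to vehicle control reported.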

[3] = NCI Yeast Anticancer Drug Screen. Data for the sgs1 mgt1 strain (AID 161);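 note: 0% = growth of cultures given vehicle only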; conditions: S. cerevisiae sgs1 mgt1 strain, at 50.0 µM, hits give high values
Procedure, shortened: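 Growth of a repair-deficient yeast mutant was monitored after compound treatment and expressed as inhibition relative to vehicle-treated cultures.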

[4] = NCI Yeast Anticancer Drug Screen. Data for the cln2 rad14 strain (AID 165);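 note: 0% = growth equal to vehicle treated cultures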; conditions: S. cerevisiae cln2 rad14 strain, at 50.0 µM, hits give high values
Procedure, shortened: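 Readout is yeast growth inhibition versus vehicle-treated controls, using a strain with cln2 and rad14 alterations exposed to compound.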

[5] = NCI Yeast Anticancer Drug Screen. Data for the bub3 strain (AID 167); conditions: S. cerevisiae bub3 mutant strain, at 50.0 µM, hits give high values
Procedure, shortened: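 Compounds were applied to a genetically altered yeast strain carrying a cell-cycle control defect. Growth inhibition was scored against vehicle-treated controls.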

[6] = NCI Yeast Anticancer Drug Screen. Data for the mlh1 rad18 strain (AID 175); conditions: S. cerevisiae mlh1 rad18 strain growth inhibition; at 50.0 µM; hits give high values
Procedure, shortened: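 Genetically defined yeast (DNA repair-deficient) exposed to compounds; growth inhibition determined relative to vehicle.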

Measured: growth inhibition

CC(C)=NN/C=N/S(=O)(=O)c1ccc(C)cc1
inactive: [1] 15.2% | [2] 6.05% | [3] 10.4% | [4] 25% | [5] 2.1% | [6] 4.65%

CC(=O)OCC1OC(N2C(c3ccccc3)=CC(c3cccs3)C(C#N)=C2S)C(OC(C)=O)C(OC(C)=O)C1OC(C)=O (stereo unspecified)
inactive: [1] 27.4% | [2] 28.9% | [3] 40.6% | [4] 18% | [5] 46.2% | [6] 23.3%

N#C/C(=C/n1c(=S)[nH]c2ccc([N+](=O)[O-])cc21)C(N)=O
inactive: [1] -53.3% | [2] -41% | [3] -50.4% | [4] 2.15% | [5] -24% | [6] -70.9%

CC(C)Nc1ccc(O)cc1
inactive: [1] -21.1% | [2] -40% | [3] -4.2% | [4] -6.3% | [5] -10.3% | [6] -8%

CC(=O)C(C)(C)Cc1cc(C(C)(C)CC=O)on1
inactive: [1] -2.25% | [2] -0.8% | [3] -12.4% | [4] 5.35% | [5] 29.1% | [6] 4.95%

O=C(CC(C(=O)O)S(=O)(=O)O)Nc1ccc(S(=O)(=O)c2ccc(NC(=O)CC(C(=O)O)S(=O)(=O)O)cc2)cc1 (stereo unspecified)
inactive: [1] 2.45% | [2] 4.55% | [3] 2.55% | [4] -5.55% | [5] -7.9% | [6] -11.3%

O=C(O)c1cccc(CO)c1O
inactive: [1] 3.25% | [2] -10.5% | [3] -12.7% | [4] -17.4% | [5] 6.75% | [6] 4.4%

CCOC(=O)CCC(NC(=O)c1ccc(Nc2nc3ccccc3nc2C(=O)OCC)cc1)C(=O)OCC (stereo unspecified)
inactive: [1] 11.8% | [2] 2.55% | [3] 9.1% | [4] 15.4% | [5] 25.8% | [6] 19.1%

CCOC(=O)c1cnc(SC)nc1Nc1cccc(C)c1
inactive: [1] -13.4% | [2] -10.4% | [3] -11.9% | [4] -18.1% | [5] 9.1% | [6] -36.1%

O=C(NCCCOc1ccc(Cl)c(Cl)c1)NCCc1ccc(Cl)c(Cl)c1
inactive: [1] 6.65% | [2] 4.7% | [3] -3.95% | [4] -8.9% | [5] 0.95% | [6] 15.4%

O=C(NC(=Nc1ccccc1)SCSC(=Nc1ccccc1)NC(=O)c1ccco1)c1ccco1
inactive: [1] -5.85% | [2] -7.9% | [3] -45.7% | [4] 12.7% | [5] -4.7% | [6] -12.4%

COc1cc(CCl)cc(OC)c1OC
inactive: [1] -13.7% | [2] -12% | [3] -7.7% | [4] -21.9% | [5] -7.65% | [6] -11.8%

Cc1ccc2ccccc2c1C(=O)c1ccccc1Cc1cccc2ccccc12
inactive: [1] 17.6% | [2] 2.65% | [3] 10.6% | [4] 2.2% | [5] 4.55% | [6] -1.05%

CC(NC(=O)N(C)C)NC(=O)N(C)C
inactive: [1] -17.9% | [2] -22.3% | [3] -5.15% | [4] -5.85% | [5] -0.9% | [6] -4.95%

C=CCC(OC(=O)C=C(C)C)c1ccc2c(c1)OCO2 (stereo unspecified)
inactive: [1] -23.6% | [2] -31.9% | [3] -6.65% | [4] -5.5% | [5] 38.8% | [6] 6.3%

CCOP(=O)(Cc1ccc(CP(=O)(OCC)OCC)n1C)OCC
inactive: [1] -6.15% | [2] -7.5% | [3] -13.7% | [4] 17.4% | [5] -4.7% | [6] 15.1%

Cc1ccc(Nc2nnc(Nc3ccc(C)cn3)c3ccccc23)nc1
inactive: [1] -10.7% | [2] -12.4% | [3] -4.55% | [4] -18.8% | [5] 4.1% | [6] -7.95%

CC(=O)C(CCCCCCCCCCC(C(C)=O)C(C)=O)C(C)=O
inactive: [1] -9.3% | [2] -2.75% | [3] -5.05% | [4] -38.6% | [5] -6% | [6] -10.2%

CCc1ccccc1NC(=O)/C(CC(=O)c1c(C)n([O-])c2ccccc2[n+]1=O)=N\NS(=O)(=O)c1ccc(C)cc1
inactive: [1] -18.8% | [2] -8.25% | [3] -12.3% | [4] 12.7% | [5] 7.25% | [6] 2.5%

NC(=S)/N=C/C1=C(O)CCCC1=O
inactive: [1] 2.05% | [2] 5.95% | [3] 16.4% | [4] 17% | [5] 14% | [6] 11.2%

O=C(O)c1ccccc1N=N/C(=N\Nc1ccccc1C(=O)O)c1ccnc2ccccc12
inactive: [1] 37.5% | [2] 10% | [3] 29.3% | [4] 11.2% | [5] 2.8% | [6] 26.9%

CC(=O)NCC(O)C(O)C(O)C(O)COC(=O)c1ccccc1 (stereo unspecified)
inactive: [1] 6.6% | [2] -1.25% | [3] 19.2% | [4] -6.45% | [5] -2.15% | [6] -5%

C[N+](C)(C)c1ccc(C(N)C(=O)O)cc1 (stereo unspecified)
inactive: [1] -7.7% | [2] -18.3% | [3] -17.1% | [4] -30.1% | [5] -41.7% | [6] 2.8%

COC1=CC(=O)C(Cc2ccc3c(c2)OCO3)=CC1=O
inactive: [1] 13.2% | [2] 24.6% | [3] 15.7% | [4] -9.45% | [5] 3.1% | [6] 34.5%

Cc1ccc(OCC2OC(n3cnc4c(Cl)nc(N)nc43)CC2Oc2ccc(C)cc2)cc1 (stereo unspecified)
inactive: [1] 2.3% | [2] -11% | [3] 13.4% | [4] 14.6% | [5] 2.4% | [6] -13.2%

COC(=O)NN=C1C(C)(C)C(=NNC(=O)OC)C1(C)C
inactive: [1] 2.25% | [2] -15.5% | [3] -8.6% | [4] 27.1% | [5] -17.6% | [6] -5.4%

C=CC12CCC(CC1)n1c(=O)n(C)c(=O)n12
inactive: [1] -8.05% | [2] -11.7% | [3] -11.4% | [4] -34.5% | [5] -18% | [6] -6.8%

O=C(COC(=O)c1cccc([N+](=O)[O-])c1)c1ccc(Br)cc1
inactive: [1] 6.55% | [2] 20.3% | [3] 1.55% | [4] -16.2% | [5] 7.3% | [6] 5.8%

CC(=O)NC1=NCC(CSc2nc3ccccc3s2)S1 (stereo unspecified)
inactive: [1] -8.45% | [2] -14.3% | [3] 5.65% | [4] -26.2% | [5] 9.7% | [6] 4.3%

CCCCOC(OCCCC)C(C)(C)CN(C)C
inactive: [1] 14.9% | [2] 13.2% | [3] 13.4% | [4] 17.9% | [5] 7.15% | [6] 19.1%

Cc1ccc(C(=O)C[N+]2(C)CCOCC2)cc1
inactive: [1] 15.8% | [2] -7.5% | [3] 16.6% | [4] -21.9% | [5] 8.4% | [6] 20.4%

O=[N+]([O-])c1cccc2nc3ccccc3c(NCCc3ccccn3)c12
inactive: [1] 13.3% | [2] -19.9% | [3] 20.6% | [4] -32.4% | [5] -17.1% | [6] 13.8%

O=c1c[n+](-c2ccccc2)[nH]o1
inactive: [1] 41.2% | [2] -12.1% | [3] 22.1% | [4] 5.5% | [5] 7.7% | [6] 27.5%

CCCCCNC(=O)C(C)O (stereo unspecified)
inactive: [1] 5.6% | [2] -8.3% | [3] -9.7% | [4] -30.5% | [5] -2.2% | [6] 14.6%

CSc1nnc(COc2ccc(Cl)cc2)o1
inactive: [1] 22.3% | [2] 5.75% | [3] 26.1% | [4] 29.4% | [5] 12.8% | [6] 20.7%

Nc1ncc2c(n1)SCC2
inactive: [1] -10.3% | [2] -5.8% | [3] -8.25% | [4] -19.7% | [5] -17.6% | [6] -19.6%

S=C(Nc1ccccc1)Nc1ccc(NC(=S)Nc2ccccc2)cc1
inactive: [1] 8.25% | [2] -0.25% | [3] -3.6% | [4] -4.95% | [5] -8.45% | [6] -52.2%

CC(C)(C)OC(=O)N/N=C\c1ccnc2ccccc12
inactive: [1] -8.1% | [2] -8.75% | [3] 3.2% | [4] -15.7% | [5] -6.5% | [6] -1.95%

CC1(C(=O)N2c3ccccc3C=CC2C#N)CC2C=CC1C2 (stereo unspecified)
inactive: [1] -19.9% | [2] 4.6% | [3] 1.9% | [4] 7.6% | [5] -2.4% | [6] -15.9%

CCOc1c(CNC(=O)CCl)cc(N)cc1CNC(=O)CCl
inactive: [1] 6.45% | [2] 3.4% | [3] -14% | [4] 10.8% | [5] 2.1% | [6] -10.3%

OC(c1ccccc1)C(Cl)c1ccccc1 (stereo unspecified)
inactive: [1] 1% | [2] -2.25% | [3] 1.9% | [4] -13.8% | [5] -19.3% | [6] 19.8%
